Test results as given in PubChem BioAssay AID1779 (Sanford-Burnham Center for Chemical Genomics, 2009).
The whole screen tested about 290,000 compounds, of which about 160 (0.055%) were called active. Cut-off read from the data, not from the text of the source: active = inhibition above about 50%; inactive = the rest. For the sample, actives were picked, then their nearest neighbours and some compounds at random.

The compounds below were run against Tyrosine-protein phosphatase non-receptor type 22 (Homo sapiens) (UniProt Q9Y2R2) (assay: PTPN22 lymphoid phosphatase activity blockers – biochemical, fluorescence intensity, uHTS (AID 1779;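 note: plate controls were vehicle with enzyme for no effect and no enzyme for full effect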)). Conditions: recombinant LYP phosphatase, at 11.5 µM, hits give high values.
Tyrosine-protein phosphatase non-receptor type 22 (Homo sapiens), sequence (Q9Y2R2 whole entry, looked up): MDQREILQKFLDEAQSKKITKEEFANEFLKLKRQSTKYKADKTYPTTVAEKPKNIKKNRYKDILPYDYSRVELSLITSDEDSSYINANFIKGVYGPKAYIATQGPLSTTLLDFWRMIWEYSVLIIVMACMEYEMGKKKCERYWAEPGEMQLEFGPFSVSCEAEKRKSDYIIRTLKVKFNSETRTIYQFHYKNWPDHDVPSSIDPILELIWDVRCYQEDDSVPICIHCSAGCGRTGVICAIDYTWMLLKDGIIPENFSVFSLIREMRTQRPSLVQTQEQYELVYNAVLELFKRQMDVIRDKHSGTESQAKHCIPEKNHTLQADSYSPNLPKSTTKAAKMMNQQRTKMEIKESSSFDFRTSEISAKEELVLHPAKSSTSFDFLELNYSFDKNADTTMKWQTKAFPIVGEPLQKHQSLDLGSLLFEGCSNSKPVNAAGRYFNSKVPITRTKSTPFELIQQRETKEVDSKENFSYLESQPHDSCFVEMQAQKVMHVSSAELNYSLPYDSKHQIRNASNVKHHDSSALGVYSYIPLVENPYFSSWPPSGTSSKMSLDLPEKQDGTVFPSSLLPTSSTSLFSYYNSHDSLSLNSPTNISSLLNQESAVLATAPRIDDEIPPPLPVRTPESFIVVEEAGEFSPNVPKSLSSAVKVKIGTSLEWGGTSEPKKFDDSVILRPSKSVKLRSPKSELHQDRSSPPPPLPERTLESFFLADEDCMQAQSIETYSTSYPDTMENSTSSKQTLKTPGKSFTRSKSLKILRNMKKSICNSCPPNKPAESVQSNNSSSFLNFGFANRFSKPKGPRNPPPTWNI
With `Cc1nc2c(=O)n(C)c(=O)nc-2n(C)n1` the inhibition was 87.9% (active). With `CN(C)CC1CSCCC1(O)c1ccc(C(F)(F)F)cc1` (stereo not given) the inhibition was -5.6% (inactive). In the case of `CCC(=O)N1CC(=O)Nc2ccc(F)cc2C1c1ccc(F)cc1` (stereo not given), the inhibition is reported as 1% (inactive). For `CCOC(=O)C(O)(c1ccc(NC(=O)Oc2ccccc2)cc1)C(F)(F)F` (stereo not given), the inhibition was -3.1% (inactive). `Cc1ccc(-c2nc3ccccc3c(=O)n2-c2ncccc2C)cc1` was tested, and the inhibition was -0.2% (inactive). For `CCn1nc(-c2ccccc2)nc2c(=O)n(C)c(=O)nc1-2`, the inhibition was 60.7% (active). In the case of `Cc1cccnc1-n1c(C)nc2ccccc2c1=O`, the inhibition is reported as 90.2% (active). In the case of `O=c1c2ccccc2nc(-c2cccs2)n1-c1ccccc1`, the inhibition is reported as -10.4% (inactive). `CCCCNC(=O)Nc1ccc(C(O)(C(=O)OCC)C(F)(F)F)cc1` (stereo not given) was tested, and the inhibition was -8.2% (inactive). With `CCCc1nc2ccccc2c(=O)n1-c1ccc(OC)cc1` the inhibition was 2.2% (inactive). With `Cc1cc(OC(=O)c2cccs2)c2c3c(c(=O)oc2c1)CCCC3` the inhibition was 2.4% (inactive). In the case of `CC(=O)C1C(=O)NC23CCCCC2C1c1ccccc1O3` (stereo not given), the inhibition is reported as 1.8% (inactive). With `N=C1c2ccccc2CN1NC(=O)c1ccc(Br)cc1` the inhibition was -5.9% (inactive). For `c1ccc2c(CN3CCOCC3)c[nH]c2c1`, the inhibition was -8.9% (inactive). In the case of `CCn1nc(-c2cccs2)nc2c(=O)n(C)c(=O)nc1-2`, the inhibition is reported as 52.8% (active). For `O=c1c2ccccc2nc(/C=C/c2ccccc2)n1-c1ccc(O)cc1`, the inhibition was 3.1% (inactive). `COc1ccc(-c2nn(CCC#N)cc2C(=O)Nc2ccccc2)cc1OC` was tested, and the inhibition was -8% (inactive). In the case of `c1nc2nc3c(c(N4CCNCC4)n2n1)CCCC3`, the inhibition is reported as -3.9% (inactive). `COc1ccccc1N1CCN(CCc2ccccc2)CC1` was tested, and the inhibition was -7.3% (inactive). For `C=CCN1C(=O)NC(=O)C(Cc2ccc(OC)c(OC)c2)C1=O` (stereo not given), the inhibition was 3.4% (inactive). For `CC(=O)c1ccc2c(c1)C1C(Cl)C(Sc3ccccc3[N+](=O)[O-])CC1C(C(=O)O)N2` (stereo not given), the inhibition was 51.4% (active). For `COc1ccc(C(=O)N2CCC3(CC2)OCCO3)cc1`, the inhibition was -5% (inactive). In the case of `Cn1ncnc2c(=O)n(C)c(=O)nc1-2`, the inhibition is reported as 71.9% (active). In the case of `CCOC(=O)C(NC(=O)CC)(Nc1ccc(C(O)(C(=O)OCC)C(F)(F)F)cc1C)C(F)(F)F` (stereo not given), the inhibition is reported as -6.6% (inactive). In the case of `COCc1cc(C2SCC(=O)Nc3c2c(=O)[nH]n3C(C)C)ccc1OC` (stereo not given), the inhibition is reported as -11.3% (inactive). `CCOC(=O)C(NC(=O)CCl)(Nc1ccc(C(O)(C(=O)OCC)C(F)(F)F)cc1)C(F)(F)F` (stereo not given) was tested, and the inhibition was 82.4% (active). For `COc1ccc(-n2c(/C=C/c3ccc(O)cc3)nc3ccccc3c2=O)cc1`, the inhibition was -7.8% (inactive). For `COc1ccc(-n2c(-c3ccccc3)nc3ccccc3c2=O)cc1`, the inhibition was -9.9% (inactive). `CCn1nc(/C=C/c2ccccc2)nc2c(=O)n(C)c(=O)nc1-2` was tested, and the inhibition was 79.3% (active). In the case of `CCN(CC)C(=O)c1ccc2c(c1)C1C(Cl)C(Sc3ccccc3[N+](=O)[O-])CC1C(C(=O)O)N2` (stereo not given), the inhibition is reported as 6.1% (inactive). `O=P(Nc1ccccc1)(Nc1ccccc1)Oc1ccc(Cl)cc1` was tested, and the inhibition was -4% (inactive). In the case of `CCOP(=O)(/C=C(\Cl)c1ccccc1)C(O)c1ccc(F)cc1` (stereo not given), the inhibition is reported as -5.3% (inactive). In the case of `CC(=O)c1ccc2c(c1)C1C(Cl)C(Sc3ccccc3[N+](=O)[O-])CC1C(c1ccccc1)N2` (stereo not given), the inhibition is reported as 6% (inactive). `CCN1CCN(c2ccc([N+](=O)[O-])cc2C=C2C(=O)NC(=O)NC2=O)CC1` was tested, and the inhibition was -8.1% (inactive). `CCOC(=O)c1c(C)n(CC(O)CN2CCOCC2)c2cc(Br)c(OC)cc12` (stereo not given) was tested, and the inhibition was -6.1% (inactive). With `C=CCC1C(=O)NC(=S)NC1=O` the inhibition was 4.3% (inactive). `CN1CC(C(=O)c2ccc(F)cc2)C(c2ccc(F)cc2)C1` (stereo not given) was tested, and the inhibition was -5.4% (inactive). In the case of `CCOc1ccc(-n2c(-c3cccs3)nc3ccccc3c2=O)cc1`, the inhibition is reported as 8.8% (inactive). `S=P(Nn1cnnc1)(c1ccccc1)c1ccccc1` was tested, and the inhibition was 0.6% (inactive). In the case of `Cc1cccnc1-n1c(-c2ccccc2)nc2ccccc2c1=O`, the inhibition is reported as -1.3% (inactive).
